Results on nine molecules are retold here after PubChem BioAssay (NCI).

Compounds without any hit were thinned out: in the full panel of roughly 83,000, 20% have a hit.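 Each cell line was grown in a 96-well plate and treated with one concentration of compound for 48 hours. Values below 10 were considered active.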 Values without a mark were called inactive. Active and inactive are the calls of the source.

Assay in all cases: NCI-60 one-dose screen, 48 h (100 = growth as untreated, 0 = no growth, -100 = all killed)
In one assay the test system is SR leukemia. Conditions: 10 µM unless noted.
The subject of the next assay is RPMI-8226 leukemia. Conditions: 10 µM unless noted.
A further assay relates to OVCAR-8 ovarian. The settings on record: 10 µM unless noted.
The next assay concerns OVCAR-5 ovarian. The settings on record: 10 µM unless noted.
The subject of a further assay is OVCAR-4 ovarian. Conditions: 10 µM unless noted.
A further assay has as its system SK-OV-3 ovarian. Conditions: 10 µM unless noted.
The next assay has as its system IGROV1 ovarian. Conditions: 10 µM unless noted.
A further assay has as its system OVCAR-3 ovarian. The settings on record: 10 µM unless noted.
A further assay deals with HS 578T breast. The settings on record: 10 µM.
Another assay concerns NCI/ADR-RES ovarian. The settings on record: 10 µM unless noted.
The subject of a further assay is T-47D breast. Conditions: 10 µM unless noted.
In the next assay the test system is BT-549 breast. Conditions: 10 µM unless noted.
The subject of a further assay is MDA-MB-435 melanoma. The settings on record: 10 µM unless noted.
The next assay deals with SW-620 colon. The settings on record: 10 µM unless noted.
The subject of the next assay is HCT-116 colon. Conditions: 10 µM unless noted.
The subject of a further assay is HCC-2998 colon. Conditions: 10 µM unless noted.
A further assay relates to KM12 colon. Conditions: 10 µM unless noted.
A further assay has as its system MCF7 breast. Conditions: 10 µM unless noted.

As for `Cc1cc(O)c(C2=NN(c3ccc(S(N)(=O)=O)cc3)C(c3ccc(Cl)cc3)C2)c(C)c1Cl` (configuration not stated), the growth in the assay with SR leukemia is -24.1% (active); with RPMI-8226 leukemia, -37.6% (active); in the assay with OVCAR-8 ovarian it was 5.73% (active); in the assay on OVCAR-5 ovarian, 95.2%; in the assay with OVCAR-4 ovarian, 58.9%; in the assay with SK-OV-3 ovarian, 81.6%. The growth with IGROV1 ovarian was 20.6%; in the assay on OVCAR-3 ovarian it was 68.1%; in the assay with HS 578T breast it was 71.2%; with NCI/ADR-RES ovarian, 80.3%; with T-47D breast, 46.9%; with BT-549 breast, 112%. The growth is 38.6% in the assay on MDA-MB-435 melanoma; 48.5% in the assay with SW-620 colon; 55.1% in the assay on HCT-116 colon; 66.5% with HCC-2998 colon; 29.1% in the assay on KM12 colon.

Take `C/C(=N\OC(=O)Nc1ccccc1)c1ccccc1`: the growth was 81.5% in the assay with SR leukemia; 99.1% in the assay with RPMI-8226 leukemia; 106% in the assay with OVCAR-8 ovarian; 98.4% with OVCAR-5 ovarian; 92.9% in the assay on OVCAR-4 ovarian; 115% with SK-OV-3 ovarian. For the same molecule, the growth with IGROV1 ovarian was 106%; in the assay on OVCAR-3 ovarian, 108%; in the assay with HS 578T breast, 85.1%; in the assay on NCI/ADR-RES ovarian, 107%; with T-47D breast, 104%; in the assay with BT-549 breast it was 99.9%. The growth was 95.1% in the assay with MDA-MB-435 melanoma; 95% in the assay with MCF7 breast; 105% in the assay with HCT-116 colon; 117% in the assay on HCC-2998 colon; 107% with KM12 colon.

Turning to `COc1cc(-c2csc(NC(=O)Nc3cccc(C(F)(F)F)c3)n2)cc(OC)c1OC`, the growth with SR leukemia is 67.3%; with RPMI-8226 leukemia it was 18.6%; in the assay on OVCAR-8 ovarian, 22.6%; in the assay with OVCAR-5 ovarian, 80.3%; in the assay with OVCAR-4 ovarian it was 29.9%; in the assay on SK-OV-3 ovarian, 80.7%. The growth in the assay on IGROV1 ovarian is 59.6%; in the assay on OVCAR-3 ovarian, 37.7%; with HS 578T breast, 71.2%; in the assay on NCI/ADR-RES ovarian it was 26.5%; in the assay with T-47D breast, 7.61% (active); in the assay with BT-549 breast, 43.8%. The growth was 57.1% in the assay with MDA-MB-435 melanoma; 35.5% in the assay on MCF7 breast; 46.9% with HCT-116 colon; 81.1% in the assay with HCC-2998 colon; 34.5% in the assay on KM12 colon.

With `COc1cc(NC(C)CCCN)c2ncccc2c1Oc1ccc(Cl)cc1` (configuration not stated), the growth in the assay on SR leukemia was 53.2%; in the assay with RPMI-8226 leukemia, 63%; in the assay on OVCAR-8 ovarian, 84.8%; in the assay on OVCAR-5 ovarian, 84.6%; in the assay with OVCAR-4 ovarian it was 56.3%; with SK-OV-3 ovarian, 98.6%. Further, the growth is 64.6% in the assay with IGROV1 ovarian; 60% in the assay with OVCAR-3 ovarian; 70% in the assay on HS 578T breast; 77.3% in the assay with NCI/ADR-RES ovarian; 76.8% with T-47D breast; 86.2% with BT-549 breast. The growth with MDA-MB-435 melanoma is 90.7%; with SW-620 colon it was 73.5%; in the assay with MCF7 breast, 71.3%; in the assay with HCC-2998 colon it was 49.8%; in the assay with KM12 colon, 69.2%.

Turning to `CCN(CC)CCCCCCCNc1cc(OC)cc2c(C)ccnc12`, the growth with SR leukemia was 73.2%; in the assay with RPMI-8226 leukemia, 68.9%; in the assay on OVCAR-8 ovarian, 67.2%; with OVCAR-5 ovarian, 97.5%; in the assay on OVCAR-4 ovarian, 21.1%; with SK-OV-3 ovarian it was 94.9%. Moreover, the growth in the assay with IGROV1 ovarian was 52.6%; in the assay with OVCAR-3 ovarian, 20.6%; in the assay on HS 578T breast, 72.4%; in the assay with NCI/ADR-RES ovarian it was 78.6%; with T-47D breast it was 53.6%; in the assay with BT-549 breast it was 82.6%. Further, the growth was 98.6% with MDA-MB-435 melanoma; 88.6% with SW-620 colon; 27.2% in the assay with MCF7 breast; 70.9% in the assay with HCT-116 colon; 89.9% with KM12 colon.

On to `O=C(Cc1ccc(Nc2ccnc(C(F)(F)F)c2)cc1)N/N=C/c1ccccc1O`, for which the growth in the assay with SR leukemia is 98.2%; in the assay with RPMI-8226 leukemia, 29.6%; in the assay on OVCAR-8 ovarian it was 25.6%; in the assay on OVCAR-5 ovarian it was 28.1%; in the assay on OVCAR-4 ovarian it was 18.4%; in the assay with SK-OV-3 ovarian, 17.1%. In addition, the growth with IGROV1 ovarian is 18.8%; with OVCAR-3 ovarian, 40.8%; in the assay with HS 578T breast it was 102%; with NCI/ADR-RES ovarian it was 23.8%; with T-47D breast it was 18.4%; with BT-549 breast it was 50.2%. Moreover, the growth in the assay with MDA-MB-435 melanoma is 34.7%; in the assay on SW-620 colon, 38.3%; in the assay with MCF7 breast, 12.9%; in the assay with KM12 colon, 30.7%.

For the molecule `Cc1cccc(C(=O)O)n1`, the growth in the assay with SR leukemia is 120%; in the assay on RPMI-8226 leukemia it was -8.6% (active); with OVCAR-8 ovarian it was 74.4%; in the assay with OVCAR-5 ovarian it was 100%; in the assay on OVCAR-4 ovarian, 101%; with SK-OV-3 ovarian it was 119%. The growth in the assay on IGROV1 ovarian was 72%; with OVCAR-3 ovarian it was 115%; with HS 578T breast, 118%; in the assay with NCI/ADR-RES ovarian, 107%; in the assay with T-47D breast, 106%; in the assay with BT-549 breast, 109%. Also, the growth in the assay on MDA-MB-435 melanoma is 95.8%; in the assay with SW-620 colon it was 103%; in the assay on HCT-116 colon it was 99.2%; in the assay with HCC-2998 colon, 98.7%; in the assay on KM12 colon, 110%.

`Cc1ccc(NC(=O)Cn2nncc2CN2C(=O)CSC2=O)cc1C`: the growth in the assay with SR leukemia was 124%; with RPMI-8226 leukemia it was 106%; in the assay on OVCAR-8 ovarian, 102%; in the assay on OVCAR-5 ovarian it was 112%; in the assay on OVCAR-4 ovarian, 104%; in the assay with SK-OV-3 ovarian, 89.7%. The growth in the assay on IGROV1 ovarian is 111%; with OVCAR-3 ovarian, 102%; with HS 578T breast it was 99.2%; with NCI/ADR-RES ovarian it was 96.1%; in the assay on T-47D breast, 98.7%; in the assay on BT-549 breast, 98.8%. Besides, the growth was 100% in the assay with MDA-MB-435 melanoma; 99.3% with SW-620 colon; 92% in the assay on MCF7 breast; 92.5% in the assay with HCC-2998 colon; 105% in the assay with KM12 colon.

`COC(=O)C1(C)COP(=O)(NC23CC4CC(CC(C4)C2)C3)OC1` (configuration not stated): the growth with SR leukemia was 114%; in the assay with RPMI-8226 leukemia, 95.6%; with OVCAR-8 ovarian it was 107%; in the assay on OVCAR-5 ovarian, 113%; in the assay with OVCAR-4 ovarian it was 97.7%; with SK-OV-3 ovarian it was 100%. In addition, the growth in the assay with IGROV1 ovarian is 106%; in the assay with OVCAR-3 ovarian, 106%; with HS 578T breast, 102%; with NCI/ADR-RES ovarian, 93.9%; with T-47D breast, 111%; in the assay on BT-549 breast, 99.7%. Further, the growth with MDA-MB-435 melanoma is 105%; in the assay with SW-620 colon, 100%; in the assay with MCF7 breast, 102%; with HCT-116 colon, 108%; with KM12 colon, 102%.
